This passage reports survival results from PubChem BioAssay AID463173 (ICCB-Longwood Screening Facility, Harvard Medical School, 2010).

Among all 52,000 compounds or so, about 1,700 (3.3%) were called active. This is one part of a sample in which actives are shown more often than they occur. Cut-off read from the data, not from the text of the source: active = survival mostly below about 52% (no sharp cut-off); inactive = mostly above about 56%.

This test deals with Wild type. As to the kind of experiment: S. aureus survival, RN4220 and DeltatarO strains – OD600, teichoic acid synthesis inhibitors, primary screen (AID 463173). Conditions: S. aureus RN4220 wild type/DeltatarO growth, OD600, 18 h, active compounds read low, screened at 18.75 µg/mL (by protocol).
For the compound `O=C(CSC1=Nc2ccccc2N=C(c2ccc(F)cc2)C1)Nc1ccc(Cl)cc1`, the survival is 92% (inactive).

For the compound `COc1cccc(CNC(=O)CSc2n[nH]c(-c3ccccc3Cl)n2)c1`, the survival is 75% (inactive).

As to `CCN1CCC(N(Cc2ccc(F)cc2)C(=O)Nc2ccc(C)c(F)c2)CC1`, the survival is 87% (inactive).

For `O=C1COc2cc(S(=O)(=O)NCc3ccco3)c(Cl)cc2N1`, the survival is 73% (inactive).

In the case of `CCOC(=O)c1cnc2c(ccc3ccccc32)c1Nc1ccc(N(C)C)cc1`, the survival was 0% (active).

For `Cc1ccc(NC(=O)Cn2cc(C(=O)C3CCCCC3)c3ccccc32)cc1`, the survival is 87% (inactive).

In the case of `Cc1ccc2nc(-c3ccccc3O)c(Nc3ccccc3C)n2c1`, the survival is 79% (inactive).

For the compound `COc1cccc(OCc2nc3ccccc3n2CCOc2ccccc2C)c1`, the survival is 55% (inactive).

For `O=C(Nc1cccc(Cl)c1)c1cc(-c2ccc3c(c2)OCCO3)on1`, the survival is 122% (inactive).

Turning to `COc1ccc(F)cc1S(=O)(=O)NCCc1sc2nc(-c3ccc(F)cc3)nn2c1C`, the survival was 57% (inactive).

`N#Cc1c(-n2ncnc2-c2ccc(F)cc2)sc2c1CCCCC2`: the survival was -2% (active).

Take `COc1ccc(CNC(=O)Cn2nc3c(cc2=O)CCCC3)cc1`: the survival is 64% (inactive).

For `O=C(Nc1cccc(C(=O)OCc2cc(=O)n3nc(C4CC4)sc3n2)c1)c1ccc(F)cc1`, the survival was 81% (inactive).

Turning to `COc1cc(C)c(Cl)cc1S(=O)(=O)NCCc1c(C)[nH]c2ccccc12`, the survival was 73% (inactive).

For `CCOCCCNC(=O)c1ccc(-c2nc(CS(=O)(=O)c3ccccc3)c(C)o2)cc1`, the survival was 87% (inactive).

Take `O=C(O)c1ccc(NC(=O)c2ccc(Br)c(S(=O)(=O)N3CCCC3)c2)cc1`: the survival was 70% (inactive).

As for `COc1ccc(Cl)cc1NC(=O)CSc1nc2ccccc2nc1N1CCCCC1`, the survival is -9% (active).

As to `CN1c2ccccc2Oc2nnc(N3CCN(Cc4ccccc4)CC3)cc21`, the survival was 110% (inactive).

On to `COc1ccc(NC(=O)CCS(=O)(=O)c2nc(-c3cccs3)cc(C(F)(F)F)n2)cc1OC`, for which the survival is 100% (inactive).

With `COc1cc(OC)c(NC(=O)c2cnn(-c3cccc(Cl)c3C)c2C2CCN(C(=O)OC(C)(C)C)CC2)cc1Cl`, the survival was 53% (inactive).

As to `Oc1ccccc1-c1nc(/C=C/c2ccccc2Cl)nn1-c1ccccc1`, the survival was 2% (active).

In the case of `CCSc1nnc2n(-c3ccccc3)c(=O)c3c4c(sc3n12)CCCC4`, the survival is 108% (inactive).

As for `CCS(=O)(=O)c1ncc(Cl)c(C(=O)Nc2ccc(S(=O)(=O)N(C)c3ccccc3)cc2)n1`, the survival was 8% (active).

Regarding `COc1ccc(C2c3c(n(C)c4ccccc34)C(=O)N2CC(=O)Nc2cccc(F)c2)cc1` (stereo not drawn), the survival was 85% (inactive).

Take `COC(=O)c1ccc(Cn2c(SCC(=O)N(C)c3ccccc3)nc3ccccc32)cc1`: the survival is 75% (inactive).

Consider `Cc1ccccc1C(=O)Nc1cccc(OCc2cc(=O)n3cccc(C)c3n2)c1`, for which the survival was 90% (inactive).

In the case of `COc1ccc(CNC(=O)c2ccc(CS(=O)(=O)c3ccccc3OC)o2)cc1`, the survival is 76% (inactive).

Regarding `COc1ccc(NC(=O)c2c(NCc3cccs3)sc3c2CCCC3)cc1`, the survival is 80% (inactive).

Take `CC(=O)c1ccc(NC(=O)C2CCN(S(=O)(=O)c3ccc4c(c3)CCCN4C(=O)C3CCC3)CC2)cc1`: the survival is 74% (inactive).

With `COc1ccc2cc(C(=O)NCc3ccc4c(c3)CCN4C(=O)c3ccccc3)[nH]c2c1`, the survival was -3% (active).

With `CCc1ccccc1NC(=O)c1cc2sc(Cl)cc2n1CC`, the survival is 90% (inactive).

For the compound `CC1CCN(C(=O)Cn2c(SCC(=O)NC(C)(C)C)nc3ccccc32)CC1`, the survival is 102% (inactive).

On to `Cc1cccc(C(=O)Nc2cccc(OCc3cc(=O)n4ccccc4n3)c2)c1`, for which the survival is 72% (inactive).

Regarding `COc1ccc(Cl)cc1NC(=O)CCC(=O)N1CCOc2ccccc21`, the survival was 83% (inactive).

`COc1ccc(CNC(=O)Cc2c(C)c3cc4c(C)coc4cc3oc2=O)cc1`: the survival was 88% (inactive).

Turning to `CNC(=O)C1CCN(Cc2cc3ccccc3n2Cc2cccc(C)c2)CC1`, the survival was 81% (inactive).

For the compound `O=C(CSc1nc(=O)n(Cc2ccco2)c2c1CCC2)Nc1ccccc1C(F)(F)F`, the survival was 138% (inactive).

Regarding `Oc1ccc(-c2nc(-c3ccccc3)c(-c3ccc(Br)cc3)[nH]2)cc1`, the survival is -2% (active).

For the compound `CC1CCN(S(=O)(=O)c2ccc3nc(NCc4ccccc4)ccc3c2)CC1`, the survival is 131% (inactive).

Turning to `CCOc1ccc(NC(=O)CSc2nnc3c(C)cc4ccccc4n23)cc1`, the survival was 132% (inactive).

In the case of `COc1cccc(CNC(=O)CCn2nc(C)c3c(C)n(-c4ccccc4)nc3c2=O)c1`, the survival was 82% (inactive).

Take `CCOC(=O)c1c(NC(=O)CS(=O)(=O)c2ccc(C)cc2)sc2c1CCC(C)C2` (stereo not drawn): the survival is 73% (inactive).

For the compound `Cc1ccc(C(=O)CC2(O)C(=O)N(CCc3ccccc3)c3ccc(Cl)cc32)cc1` (stereo not drawn), the survival was 3% (active).

On to `Cc1ccc(CNC(=O)C2CCCN(Cc3nc(-c4cccc(C)c4)oc3C)C2)cc1` (stereo not drawn), for which the survival is 4% (active).

For `COc1ccc(Cl)c2sc(NC(=O)c3ccc(S(=O)(=O)N4CCCC4)cc3)nc12`, the survival is 73% (inactive).

Regarding `O=C(Cn1nc(-c2nccc3ccccc23)oc1=O)N1CCCc2ccccc21`, the survival is 103% (inactive).

For the compound `Cc1cc(C)cc(NS(=O)(=O)c2ccc3c(c2)OCC(C(=O)N2CCCC2)O3)c1` (stereo not drawn), the survival was 78% (inactive).

In the case of `CCc1ccc(NC(=O)c2ccc3c(c2)nnn3CC)cc1`, the survival is -6% (active).

Take `Cc1cccc(N2CCN(C(c3ccccc3)c3nnc(-c4ccccc4F)o3)CC2)c1C` (stereo not drawn): the survival was 43% (inactive).

Consider `Oc1c(C(c2ccc(Cl)cc2)N2CCC3(CC2)OCCO3)sc2nc(-c3ccco3)nn12` (stereo not drawn), for which the survival is 0% (active).

For the compound `CCCCN(CC)Cc1ccc(CNS(=O)(=O)c2cc3c(cc2Cl)NC(=O)CO3)o1`, the survival is -3% (active).

As to `COc1cccc(-c2csc(-c3c(N)c(C(=O)c4ccccc4)n4ccccc34)n2)c1`, the survival was 72% (inactive).

Regarding `COC(=O)c1ccc(NC(=O)c2cccc3c2C(=O)N(C2CCCCC2)C3)cc1`, the survival was 88% (inactive).

On to `COc1ccc(N2CCN(c3oc(/C=C/c4cccc(OC)c4)nc3C#N)CC2)cc1`, for which the survival was 83% (inactive).

`Cn1c(=O)n(C)c2cc(N3CCOCC3)c(NC(=O)c3ccc(C(C)(C)C)cc3)cc21`: the survival was 75% (inactive).

Take `CCCCNC(=O)CCn1c(=O)c2ccccc2n(Cc2cccc(Cl)c2)c1=O`: the survival was 94% (inactive).

As for `O=C(CSc1n[nH]c(-c2ccccc2Cl)n1)NCCc1ccccc1`, the survival was 72% (inactive).

Regarding `O=C(Nc1cccc(C(F)(F)F)c1)C1CCN(S(=O)(=O)c2cccs2)CC1`, the survival is 92% (inactive).

As to `COc1cc2ccccc2cc1C(=O)Nc1ccc2oc(-c3ccc(Cl)cc3)nc2c1`, the survival was 91% (inactive).

As to `Cc1ccc(-c2cnc(NCc3ccc(C(F)(F)F)cc3)n2C)cc1`, the survival is -13% (active).

Consider `Cc1cc(C)cc(Nc2nc3cc(Cl)c(Cl)cc3nc2-n2nc(C)cc2C)c1`, for which the survival is 81% (inactive).

In the case of `Cc1oc(-c2ccccc2)nc1CNC(=O)NC1CCCCC1`, the survival was 72% (inactive).

Regarding `CN1C(=O)CC(=O)N(C)c2cc(S(=O)(=O)N(C)Cc3ccccc3)ccc21`, the survival is 24% (inactive).

As to `O=C(Nc1cc2c(cc1C(=O)c1ccccc1)OCCO2)c1ccc(Br)cc1`, the survival is 86% (inactive).

Consider `Cc1ccc2nc(NC(=O)CSc3nccn3Cc3ccc(F)cc3)sc2c1`, for which the survival is 80% (inactive).

Turning to `COc1ccc(CCNC(=O)CSc2nc(-c3ccc(F)cc3)cc(C(F)(F)F)n2)cc1OC`, the survival is 97% (inactive).

`COc1ccc(C2=C(C)C(=O)N(Cc3ccc(C(=O)NCc4ccc(C)cc4)cc3)S2(=O)=O)cc1`: the survival is 89% (inactive).

Consider `CCc1ccccc1NC(=O)Nc1ccc2snnc2c1`, for which the survival was 82% (inactive).

On to `O=C1N/C(=N\S(=O)(=O)Cc2ccccc2)S/C1=C\c1ccco1`, for which the survival is 106% (inactive).

Take `CCCCNC(=O)CSc1nc2ccccc2nc1Cc1ccc(Cl)cc1`: the survival was 146% (inactive).

For `Cc1cc(Cl)ccc1NC(=O)CCn1nc(C)c2c(C)n(-c3ccccc3)nc2c1=O`, the survival was 68% (inactive).

Take `Cc1cccc2c1-c1sc(C(=O)N(C)c3cccc(C(F)(F)F)c3)cc1CO2`: the survival was 24% (inactive).

As for `Cc1nc2cccnc2n1C1CCN(C(=O)Nc2ccccc2C(F)(F)F)CC1`, the survival was 72% (inactive).

Consider `CCC(=O)Nc1ccc(-c2nc3ncccc3o2)cc1C`, for which the survival was 85% (inactive).

Regarding `CC(C)Nc1nc(NC(C)C)nc(N(C)C)n1`, the survival is 115% (inactive).

With `Cc1cccc(-c2nc(CN3CCCC(C(=O)NCCc4ccc(Cl)cc4)C3)c(C)o2)c1` (stereo not drawn), the survival was 29% (inactive).

For `Cc1cccc2c1-c1sc(C(=O)N(C)c3cccc(Cl)c3)cc1CO2`, the survival is 0% (active).

For `CCOc1ccccc1CNC(=O)c1cc2oc3ccccc3c2n1CC`, the survival was 2% (active).

For `CCc1nnc(SCc2ccc(F)cc2Cl)c2cc3sccc3n12`, the survival is 93% (inactive).

Take `Cc1ccc(CN(Cc2ccco2)C(=O)COc2ccccc2C)cc1`: the survival was 83% (inactive).

Take `Cc1sc2ncn(CC(=O)Nc3cccc(C(F)(F)F)c3)c(=O)c2c1S(=O)(=O)N1CCN(C)CC1`: the survival was 75% (inactive).

As for `CCOc1cc(Cl)c(S(=O)(=O)n2cc(C)nc2CC)cc1Cl`, the survival was -7% (active).

For the compound `Cc1cc(N2CCN(C)CC2)nc2ccc(NC(=O)c3ccc(C(C)(C)C)cc3)cc12`, the survival is -20% (active).

For the compound `CCOc1ccc(-n2c(C)nc3cc(C(=O)NC4CCCC4)ccc32)cc1`, the survival was 67% (inactive).

Consider `CCOc1ccc(Cn2c(=O)sc3ccccc32)cc1`, for which the survival was 72% (inactive).

Take `CCOC(=O)c1cccc(NC(=O)c2cc3c(-c4cccc(OC)c4)nn(C)c3s2)c1`: the survival was 65% (inactive).

In the case of `Cc1ccc(Cl)cc1N1CCN(C(=O)C2CCN(Cc3nc(-c4ccc(Cl)cc4)oc3C)CC2)CC1`, the survival was -4% (active).

Take `COc1ccccc1CNC(=O)CCc1c(C)c2cc3c(C)c(C)oc3cc2oc1=O`: the survival was 114% (inactive).
